Screening results deposited in PubChem BioAssay by several laboratories.
In the library only some 4% were active in any assay of this set; here they are far more common.
LMP1 NFkB inh: inhibitors of Epstein-Barr LMP1-induced NF-kappaB reporter; 0.69% of 350,000 active; inhibition, % at 12.5 µM; LMP1-induced NF-kappaB luciferase reporter cells, luminescence; in the data active = inhibition above about 41%;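 note: 0% = neutral control wells and 100% = reference inhibitor control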
TROY signal inh: blocks TROY-dependent signaling in reporter cells | Q293 LMP1-TROYcd NF-kB luciferase reporter, 4 h | 0.98% of 360,000 active | inhibition, % at 10 µM;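 active = compounds whose plate-normalised and pattern-corrected inhibition of the luciferase reporter signal at the single screening dose is 50% or more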
Peg3 prom inh: Peg3 promoter activity inhibition. HeLa PEG-Prom luciferase reporter, luminescence, overnight. inhibition, % at 20 µM. 1.7% of 360,000 active. AID 588405;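 active = inhibition of at least 50% at 20 µM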
HIF-2a block: HIF-2a inhibition; 786-0 RCC cells HIF-2a reporter, luciferase luminescence, overnight; inhibition, % at 18.8 µM; 0.72% of 360,000 active;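 active = inhibition of the luminescence signal of 40% or more relative to plate controls, in a single-dose primary screen at 18.75 µM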
TRPM1 prom inh: inhibitors of MITF-driven TRPM1 promoter in melanoma cells. inhibition, % at 12.5 µM. 0.83% of 330,000 active. SK-MEL-5 TRPM1 promoter luciferase, 24 h. AID 488899;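 active = mean inhibition across replicates of 60% or more, whatever share of single replicates reaches that level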
TWEAK Fn14 block: TWEAK-Fn14 signaling inhibition; inhibition, % at 10 µM; 2% of 360,000 active; AID 1159606; TWEAK-stimulated Fn14 reporter cells, luciferase luminescence, 8 h; in the data active = inhibition above about 50%
* = called active by the depositor; x = no result shown.

SMILES | LMP1 NFkB inh | TROY signal inh | Peg3 prom inh | HIF-2a block | TRPM1 prom inh | TWEAK Fn14 block
O=C(COC(=O)/C=C/c1ccc(Cl)c(Cl)c1)NC1CCCC1 | 4 | -15 | 14 | 6 | -1 | -9
O=C(C[C@H]1C/C=C\CC[C@@H](Cc2ccc(F)cc2)C(=O)O[C@@H](c2ccccc2)CNC1=O)N[C@@H](CO)Cc1ccccc1 | 5 | 1 | 88* | -1 | -5 | -10
O=C(/C=C/c1ccc(Br)cc1)c1ccco1 | -6 | 1 | 90* | -51 | -6 | 14
O=c1c2ccccc2cnn1Cc1nnc(-c2cccs2)o1 | -4 | -4 | -16 | -19 | -7 | 10
CN(N=Cc1ccccc1O)c1ccc2ccccc2n1 | -20 | -52 | -365 | -54 | x | -8
CCN(CC)CCn1nc2c3c(cccc3c1=O)-c1ccccc1-2 | -6 | -87 | 106* | 13 | 70* | -96
Cc1ccc(SSc2cc(C)ccc2N)c(N)c1 | -46 | 43 | -184 | -179 | -34 | 58*
CN(C)CCNc1cccc2sc3ccc(O)cc3c(=O)c12 | x | -66 | 99* | 43* | x | -77
O=C(NC1CCCCC1)C1CCCN1S(=O)(=O)c1ccc(F)cc1 (stereo not drawn) | 8 | 78* | 1 | 8 | 12 | 16
O=C(Nc1cccc(C(F)(F)F)c1)c1ccc2nc(-c3ccco3)c(-c3ccco3)nc2c1 | 17 | 15 | 50* | 5 | -4 | 35
COc1cc(OC)c2c(-c3cccc(-c4ccc(N(C)C)cc4)c3)cc(=O)oc2c1 | 14 | 44 | -31 | -19 | 56 | 52*
O=C(CCN1C(=O)/C(=C/c2ccc3c(c2)OCO3)SC1=S)Nc1ccc(C(=O)O)cc1 | 5 | -57 | -7 | -6 | -10 | -19
COc1ccc(-c2nc3ccccn3c2CN2CCN(c3ccccc3F)CC2)cc1 | 4 | -47 | -50 | -175 | -24 | -17
CC1CCN(c2nc3ccc(C(=O)NCCCN4CCCCC4)cc3s2)CC1 | -95 | -58 | -96 | -27 | 52 | -2
CC(=O)c1c(C)[nH]c(C(=O)OCC(=O)Nc2ccc(Cl)cc2[N+](=O)[O-])c1C | 23 | 44 | 3 | 11 | 11 | 64*
C[C@@H]1C[C@@H]2OC(=O)[C@]3(C)[C@H]2[C@@H](OC3(C)O)[C@]2(C)C(=O)C=C[C@H]12 (stereo partly drawn) | -3 | 10 | 3 | -15 | 0 | 2
Cc1csc(NC(=O)C2COc3ccccc3O2)n1 (stereo not drawn) | 1 | 44 | -19 | -31 | -8 | 78*
Cc1ccc2nc3c(cc(C(=O)NCc4ccccc4)c(=N)n3CCCn3ccnc3)c(=O)n2c1 | -23 | -10 | 54* | 16 | -11 | -17
CCOC(=O)CSc1nnc(NC(=O)c2cc([N+](=O)[O-])cc([N+](=O)[O-])c2)s1 | -6 | 66* | -6 | -2 | 5 | 85*
CC(C)c1nc(NCCO)c(C#N)c2c1CCCC2 | 31 | 51* | 10 | 36 | -12 | 61*
COc1ccc2oc(-c3ccc(NC(=O)c4ccc(N5CCOCC5)c([N+](=O)[O-])c4)cc3)nc2c1 | -22 | 30 | 29 | 19 | 3 | -48
CCOc1ccccc1C1C(C(=O)OC)=C(N)OC2=C1C(=O)CCC2 (stereo not drawn) | 8 | -12 | 0 | -2 | 5 | 4
Oc1c(C(c2ccccc2)N2CCOCC2)ccc2ccccc12 (stereo not drawn) | -1 | 15 | 56* | 10 | 16 | 44
COC(=O)c1nnn(-c2nonc2N)c1COc1ccc(C=O)cc1OC | -8 | 3 | 20 | 12 | -12 | 0
O=C1c2ccccc2NC(c2cnc3ccccc3n2)N1O (stereo not drawn) | 0 | 26 | -109 | -74 | -15 | 74*
SMILES | LMP1 NFkB inh | TROY signal inh | Peg3 prom inh | HIF-2a block | TRPM1 prom inh | TWEAK Fn14 block
Oc1ccc(-c2csc(-c3cccnc3)n2)cc1O | 4 | -29 | -167 | -250 | -26 | 39
CC/C(=C\c1ccc(N(C)C)cc1)c1ccncc1 | -6 | -2 | -25 | -86 | -38 | -11
CC(=O)N(C1=C(N2CCOCC2)C(=O)c2ccccc2C1=O)c1ccc(C(=O)O)cc1 | 3 | 14 | 12 | 64* | 13 | 18
COc1cc(NC(=O)CNc2cccc(S(=O)(=O)N3CCOCC3)c2)cc(OC)c1 | 3 | 78* | 9 | 0 | 5 | 8
Cc1ccc(/C=C/C(=O)N2CC(C)CC(C)C2)o1 (stereo not drawn) | -23 | 5 | 76* | 39 | 9 | 18
COC(=O)c1c[nH]c2c1-c1cc(C(=O)OCc3ccccc3)n(S(=O)(=O)c3ccc(C)cc3)c1C(=O)C2=O | 1 | 57* | 82* | 8 | 112* | 99*
COc1ccc([C@@H]2C[C@H]3[C@@H](CN2S(=O)(=O)c2ccccc2)C(=O)C[C@@H](c2ccc(OC)cc2)N3S(=O)(=O)c2ccccc2)cc1 | x | 0 | -18 | 0 | x | -13
CN(CC1CCCO1)S(=O)(=O)c1ccc(C(=O)Nc2nc3cc4c(cc3s2)OCO4)cc1 (stereo not drawn) | 16 | 30 | -15 | -25 | 46 | 53*
Cc1c(/C(O)=C2\C(=O)C(=O)N(CCCN(C)C)C2c2cccs2)cnn1-c1ccccc1 (stereo not drawn) | 3 | 66* | -83 | -41 | -20 | 59*
CC(C)Cc1nc2oc3c(NCC(C)O)ncnc3c2c2c1CCCC2 (stereo not drawn) | -2 | 3 | 14 | 9 | 13 | 2
COc1cc(NC(=O)Cn2nc(C(F)(F)F)c3c2CCCC3)cc(OC)c1OC | 8 | x | 8 | 8 | 13 | 66*
CC1CCN(CCOc2ccc(C(=O)c3ccccc3)cc2)CC1 | 80* | 4 | 9 | 5 | 3 | 4
COc1ccc(C2=Nc3ccccc3C2(O)CCN2C(=O)c3ccccc3C2=O)cc1 (stereo not drawn) | -10 | -27 | -7 | -62 | -7 | -15
COc1ccc(S(=O)(=O)N2CCCCCC2)cc1C(=O)OCC(=O)NC1CCS(=O)(=O)C1 (stereo not drawn) | -6 | -15 | 8 | 5 | 3 | 3
O=C(CN1CC(=O)Oc2ccccc21)OCC(=O)c1ccccc1 | -19 | -29 | 59* | 18 | 16 | -2
Cc1c(C(=O)N2CCOCC2)c(S(=O)(=O)N2CCN(c3ccc(Cl)cc3)CC2)c(C)n1C | 0 | 10 | 0 | 6 | -11 | -3
C=CCNc1ncnc2c1[nH]c1ccccc12 | 2 | x | -8 | -37 | 14 | 24
CC(=O)NC(=O)c1ccc(-c2ccc(Cl)cc2)o1 | -15 | -47 | -116 | -128 | -5 | -10
O=C(COC(=O)c1cccc(N2C(=O)C3CC=CCC3C2=O)c1)c1ccccc1 (stereo not drawn) | 5 | -31 | -18 | -11 | -17 | -6
Cc1ccc2nc(-c3cccc(N)c3)oc2c1 | 5 | 36 | -53 | -8 | 5 | 78*
Clc1ccc(-c2cn3cc(Cl)ccc3n2)cc1 | -56 | 33 | -59 | -77 | -7 | 75*
Cn1cc(S(=O)(=O)N2CCN(C(=O)c3ccco3)CC2)c(=O)n(C)c1=O | 88* | -5 | 13 | 16 | -19 | 6
